# Hits are enriched below; roughly 3% of the tested compounds scored in any of these assays.
# NALP3 yeast inh = NALP3 inflammasome inhibitors in reconstituted yeast, primary screen, luminescence, uHTS; Yeast reconstituted NLRP3/ASC/caspase-1, beta-gal luminescence, 24 h; inhibition, % at 10 µM; hit rate 0.39% among 330,000;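 active = inhibition of 50% or more; inactive = inhibition below 50%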;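 note: plate controls were induced DMSO wells for no effect and uninduced yeast grown without galactose for full effect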
# SUMO Mot1 rescue = yeast Mot1-301 growth rescue at high temperature, primary screen, SUMOylation pathway inhibitor project, S. cerevisiae, ATP luminescence, 38.5C. S. cerevisiae Mot1-301 growth rescue; percent above DMSO median, 100 means doubled. growth rescue, % at 18.8 µM. hit rate 1% among 320,000. AID 2716, 2010;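 active = every valid replicate shows activation above 250% relative to neutral control wells; inactive = the rest, any valid replicate at or below 250%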;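 note: OY570 slx delta 5 strain wells were the positive control but not used for scaling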
# NALP1 inh = NALP1 inflammasome inhibitors in reconstituted yeast, colorimetric, S. cerevisiae, triplicate retest. hit rate 0.61% among 280,000. inhibition, % at 10 µM. S. cerevisiae NALP1/ASC/caspase-1 growth, X-gal OD620, 72 h; in the data active = inhibition mostly above about 24%, no sharp cut-off; inactive = mostly below about 32%
# A1 inh = caspase 3/7 activation in MEF A1-2A-BIM cells, primary screen, A1 inhibitor project, cell-based, luminescence, HTS; caspase activation, % (no concentration beside the values); hit rate 0.066% among 330,000; Caspase-Glo 3/7 luminescence, 3 h; percent of clofoctol response, vehicle zero; AID 2462, 2010;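 active = over half of replicate activation scores above 10%, or exactly half above 10 with the replicate mean above 10; inconclusive = replicate mean below 10 yet half the replicates above 10; inactive = over half of replicates below 10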
# CHT block = inhibitors of human choline transporter CHT; hit rate 0.86% among 310,000; B-score at 10 µM; AID 488975, 2010; High affinity choline transporter 1 (Homo sapiens), Q9GZV3; CHT-expressing cells, membrane potential dye, choline response; hits give low values;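 active = B-score over 3 SD under the library average, and starting fluorescence ratio not unusually high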;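 note: choline stimulus applied at its EC90 after an EC20 pre-addition; B-score computed on integrated fluorescence ratio after choline addition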
# Target sequence (Q9GZV3 whole entry, looked up): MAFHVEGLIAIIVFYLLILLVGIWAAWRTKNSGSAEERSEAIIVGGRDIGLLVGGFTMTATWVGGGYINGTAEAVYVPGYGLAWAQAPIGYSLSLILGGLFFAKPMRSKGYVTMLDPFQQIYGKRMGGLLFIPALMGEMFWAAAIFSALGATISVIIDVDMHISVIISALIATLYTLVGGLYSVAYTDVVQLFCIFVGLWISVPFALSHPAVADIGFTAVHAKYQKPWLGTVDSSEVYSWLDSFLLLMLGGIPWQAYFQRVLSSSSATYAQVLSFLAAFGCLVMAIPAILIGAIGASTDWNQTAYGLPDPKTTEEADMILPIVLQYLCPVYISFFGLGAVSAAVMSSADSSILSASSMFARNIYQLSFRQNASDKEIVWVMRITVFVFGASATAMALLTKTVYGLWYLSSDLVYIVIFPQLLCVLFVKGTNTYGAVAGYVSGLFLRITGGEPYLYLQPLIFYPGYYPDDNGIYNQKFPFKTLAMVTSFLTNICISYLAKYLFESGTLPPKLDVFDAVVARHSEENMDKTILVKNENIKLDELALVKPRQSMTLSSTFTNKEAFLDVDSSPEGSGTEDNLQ
# CHT PAM = CHT positive allosteric modulators, primary screen, cell-based, membrane potential dye, choline EC20. High affinity choline transporter 1 (Homo sapiens), Q9GZV3. CHT-expressing cells; hits give high values; LV-AA mutant CHT in HEK293 cells. B-score at 10 µM. hit rate 0.49% among 310,000;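 active = initial fluorescence not abnormally high and integrated response B-score, plate-corrected, over 3 SD above library mean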
# * hit, by the source's call; i = inactive; ? = inconclusive; . = not tested or not shown; ! = not confirmed by another sample.
SMILES,NALP3 yeast inh,SUMO Mot1 rescue,NALP1 inh,A1 inh,CHT block,CHT PAM
O=C(CN(c1cccc([N+](=O)[O-])c1)S(=O)(=O)c1ccccc1)N1CCCCC1,-10,341*,0,0,i,i
O=C(CSc1nc2ncc(Cl)cc2[nH]1)N1CCC(Cc2ccccc2)CC1,12,12,.,1,.,.
CN(C(=O)c1cccc(S(=O)(=O)N2CCCC2)c1)C1CCCCC1,27,0,.,2,.,.
COC(=O)c1ccccc1S(=O)(=O)NNC(=O)c1nn(C)c(=O)c2ccccc12,2,7,.,-1,.,.
O=C1Nc2ccccc2C(=O)N2C[C@@H](O)C[C@H]12,6,-4,23,-1,i,i
CCCOc1ccc2c(c1)C(=NN=C(N)N)c1cc(OCCC)ccc1-2,28,286*,12,0,i,i
Cc1cccc(Cn2cc(/C=C/[N+](=O)[O-])c3ccccc32)c1,6,26,10,1,i,i
O=C(CSc1ncn[nH]1)NCc1ccccc1,7,-15,28*,0,i,i
O=C(CCC(=O)N1CCN(c2ccccc2F)CC1)N1CCN(c2ccccc2)CC1,12,-5,7,9.4*,i,i
Clc1ccc(N=c2ssnc2Cl)cc1,33,340*,-5,0,i,i
CCOC(=O)c1ccc(S(=O)(=O)NNC(=O)Cc2csc(C)n2)cc1,14,2,.,1,.,.
CCOC(=O)c1c(NC(=O)C2C3C=CC(CC3)C2C(=O)O)sc(C)c1C (centres undefined),9,298*,32,0,i,i
O=C(C[n+]1cc(Br)cc(Br)c1)c1ccc(Cl)cc1,16,-3,3,1,i,i
O=C(O)COc1ccccc1/C=C1\C(=O)Nc2ccc(Br)cc21,29,16,9,5.3*,i,i
O=c1oc2ccccc2c2nccnc12,0,324*,2,0,i,i
CC1(C)Cc2ccccc2C(COc2ccccc2)=N1,4,7,14,0,i,i
C=CCOc1ccc2ccccc2c1CNCCCN1CCOCC1,-3,98,-15,0,i,i
CCOC(=O)/C=C/C(=O)OCC(=O)Nc1ccc(Cl)cc1Cl,-6,257,28*,2,i,i
COc1cc(CN2CCc3ccccc3C2)ccc1O,15,55,12,33*,i,i
CC(C)CC(NC(=O)c1ccc(Cl)cc1)C(=O)OCC(=O)c1ccc2c(c1)NC(=O)CO2 (centres undefined),8,170,-19,15*,i,i
Cc1cc(NC(=O)CSCC(=O)OCc2nnc(-c3ccc(F)cc3)o2)no1,14,5,.,0,.,.
C=CCn1c2ccccc2n2nc(C)c(=O)nc12,-1,-4,8,-1,i,i
O=C(Nc1ccncc1)Nc1ccncc1,9,240,24,0,i,10*
CC(Oc1ccc(Cl)cc1Cl)C(=O)NCCCN1CCOCC1 (centres undefined),19,94,41*,0,i,i
Cc1ccc2sc(N3CCN(CCNC(=O)c4ccco4)CC3)nc2c1C,12,-2,.,0,i,i
SMILES,NALP3 yeast inh,SUMO Mot1 rescue,NALP1 inh,A1 inh,CHT block,CHT PAM
COc1ccc(N(C(=O)CNC(=O)c2ccco2)C(C(=O)NC2CCCC2)c2ccc(C)o2)cc1 (centres undefined),5,127,12,0,i,i
Cc1cc(OC(C)C(=O)N(Cc2ccco2)C2CCS(=O)(=O)C2)ccc1Cl (centres undefined),11,2,13,0,i,i
Cc1ccc(OC(=S)Nc2ccc(O)cc2)cc1,15,1,69*,1,i,i
C=CCNC(=O)Nc1ccc2oc(C)nc2c1,9,15,16,1,i,i
COc1ccccc1C(=O)NCCC(=O)NNC(=O)c1ccccc1O,0,2,.,-1,i,i
Cc1ccc2nc3cc([N+](=O)[O-])cc([N+](=O)[O-])c3cc2c1,.,.,19,.,.,.
CCOC(=O)c1ccccc1NC(=O)CSc1nc2[nH]ncc2c(=O)[nH]1,8,494,.,1,i,i
COc1ccc([N+](=O)[O-])cc1NS(=O)(=O)c1cccc(C(=O)OC2CCOC2=O)c1 (centres undefined),7,-5,.,0,.,.
COc1ccc(CN2CCN(CC(O)Cn3c4ccccc4c4ccccc43)CC2)cc1 (centres undefined),38,31,62*,0,i,i
CN(C)CCN1C(=O)C(=O)/C(=C(/O)c2ccc(S(=O)(=O)N3CCOCC3)cc2)C1c1ccc(Br)cc1 (centres undefined),10,354,10,1,i,i
Cc1c(NC(=O)C(C)OC(=O)c2cccs2)c(=O)n(-c2ccccc2)n1C (centres undefined),7,-3,32,0,i,i
Cn1cc(S(=O)(=O)N2CCN(c3ccccc3)CC2)c(=O)n(C)c1=O,11,-10,27,0,i,i
Cc1ccc(NC(=O)CC(O)(C(F)(F)F)C(F)(F)F)c(Br)c1,0,1,-6,1,-5.2*,i
COc1ccc2nc(NC(=O)Cc3cccs3)sc2c1,38,105,23,-4,i,i
COC(=O)c1c(C)oc(C)c(C(=O)OC)c1=O,8,5,22*,1,i,i
CCOC(=O)N/N=C/c1ccc(OCCSc2ccc(Cl)cc2)c(OC)c1,24,-12,37,0,i,i
O=C(Nc1ccc(OC(F)(F)F)cc1)Nc1cccc([N+](=O)[O-])c1,43,-10,59*,-1,i,i
Cc1ccc(-c2nc(NC(=O)c3nn(C)cc3[N+](=O)[O-])sc2C)cc1C,8,37,0,39*,i,i
Cc1ccc(CNC(=O)c2cccc(-n3cnnn3)c2)cc1,-1,-3,43*,1,i,i
NC(=O)C1CCN(CC(=O)Nc2cc(Cl)ccc2Oc2ccccc2)CC1,18,321*,11,0,i,i
COc1ccccc1C1=Nn2c(nnc2C2CCCCC2)SC1,4,354*,3,0,i,i

# Source: PubChem
